# Data reported in the supplement of paper PMC10037445.
# Over roughly 2,900 compounds, “NF-kB SEAP reporter activity, fold change vs agonist alone” has its median near 0.99; the highest 2% begin near 2.6. This excerpt belongs to a sample that is enriched for the highest values.
# Columns and labels:
# RAW-Dual [1] = experiment: NF-kB SEAP reporter activity, fold change vs agonist alone; cytotoxicity flag (confluency mask): not cytotoxic; higher = enhanced NF-kB activity
# Procedure, shortened: (§1)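 RAW-Dual macrophages (50,000 cells/well in DMEM, 384-well plates) received 50 nL of library stock by pin tool, then a PRR agonist 1 h later, and were kept at 37 °C, 5% CO2. After 20 hours, supernatant was read for IRF by QuantiLuc luminescence and for NF-κB by QuantiBlue absorbance at 620 nm. Reporter activity is fold change over agonist-alone wells. Cytotoxic wells had IncuCyte confluency below 70% of agonist controls in both mask sets.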
# RAW-Dual [2] = experiment: NF-kB SEAP reporter activity, fold change vs agonist alone; higher = enhanced NF-kB activity; conditions: library stock concentration (final ~1000-fold dilution): 10 mM
# Procedure, shortened: as §1
# RAW-Dual [3] = experiment: NF-kB SEAP reporter activity, fold change vs agonist alone; cytotoxicity flag (confluency mask): cytotoxic (confluency <70% of control); higher = enhanced NF-kB activity
# Procedure, shortened: as §1
# [4] = agonist: ODN 1826 (TLR9) 0.5 ug/mL
# [5] = agonist: Pam2CSK4 (TLR2/6) 0.1 ug/mL
# [6] = agonist: Pam3CSK4 (TLR2/1) 0.1 ug/mL
# [7] = cytotoxicity flag (confluency mask): not cytotoxic, agonist: Imiquimod (TLR7) […]
# [8] = cytotoxicity flag (confluency mask): not cytotoxic, agonist: MPLA (TLR4) […]
# [9] = cytotoxicity flag (confluency mask): cytotoxic (confluency <70% of control), agonist: MPLA (TLR4) […]
structure (smiles),measurement,setting,value
C=CC(=O)N1CCC(C2CCNc3c(C(N)=O)c(-c4ccc(Oc5ccccc5)cc4)nn32)CC1 (stereo not drawn) (library stock concentration (final ~1000-fold dilution): 10 mM),NF-kB SEAP reporter activity,RAW-Dual [1]; agonist: LPS (TLR4) 0.1 ug/mL,0.708
same,NF-kB SEAP reporter activity,RAW-Dual [1]; [4],0.413
same,NF-kB SEAP reporter activity,RAW-Dual [1]; [5],0.25
same,NF-kB SEAP reporter activity,RAW-Dual [1]; [6],0.279
C=CC(=O)N1CCC(C2CCNc3c(C(N)=O)c(-c4ccc(Oc5ccccc5)cc4)nn32)CC1 (stereo not drawn),NF-kB SEAP reporter activity,RAW-Dual [2]; [7],0.477
same,NF-kB SEAP reporter activity,RAW-Dual [2]; [8],0.541
Cn1c(=O)cc(C(=O)Nc2ccc3c(c2)OCCO3)c2ccccc21 (library stock concentration (final ~1000-fold dilution): 10 mM),NF-kB SEAP reporter activity,RAW-Dual [1]; agonist: LPS (TLR4) 0.1 ug/mL,0.989
same,NF-kB SEAP reporter activity,RAW-Dual [1]; [4],1.02
same,NF-kB SEAP reporter activity,RAW-Dual [1]; [5],0.995
same,NF-kB SEAP reporter activity,RAW-Dual [1]; [6],1.07
Cn1c(=O)cc(C(=O)Nc2ccc3c(c2)OCCO3)c2ccccc21,NF-kB SEAP reporter activity,RAW-Dual [2]; [7],0.997
same,NF-kB SEAP reporter activity,RAW-Dual [2]; [8],0.999
CC#CCn1c(N2CCCC(N)C2)nc2c1c(=O)n(Cc1nc(C)c3ccccc3n1)c(=O)n2C (stereo not drawn) (library stock concentration (final ~1000-fold dilution): 10 mM),NF-kB SEAP reporter activity,RAW-Dual [1]; agonist: LPS (TLR4) 0.1 ug/mL,1.31
same,NF-kB SEAP reporter activity,RAW-Dual [1]; [4],0.823
same,NF-kB SEAP reporter activity,RAW-Dual [1]; [5],1.05
same,NF-kB SEAP reporter activity,RAW-Dual [1]; [6],1.17
CC#CCn1c(N2CCCC(N)C2)nc2c1c(=O)n(Cc1nc(C)c3ccccc3n1)c(=O)n2C (stereo not drawn),NF-kB SEAP reporter activity,RAW-Dual [2]; [7],0.851
same,NF-kB SEAP reporter activity,RAW-Dual [2]; [8],1
O=c1ccoc2cc(O)ccc12,NF-kB SEAP reporter activity,RAW-Dual [2]; [7],1.18
same,NF-kB SEAP reporter activity,RAW-Dual [2]; [8],1.15
O=c1ccoc2cc(O)ccc12 (library stock concentration (final ~1000-fold dilution): 10 mM),NF-kB SEAP reporter activity,RAW-Dual [1]; agonist: LPS (TLR4) 0.1 ug/mL,1.85
same,NF-kB SEAP reporter activity,RAW-Dual [1]; [4],1.15
same,NF-kB SEAP reporter activity,RAW-Dual [1]; [5],1.04
same,NF-kB SEAP reporter activity,RAW-Dual [1]; [6],0.865
CS(=O)(=O)CCNCc1ccc(-c2ccc3ncnc(Nc4ccc(OCc5cccc(F)c5)c(Cl)c4)c3c2)o1.Cc1ccc(S(=O)(=O)O)cc1.Cc1ccc(S(=O)(=O)O)cc1,NF-kB SEAP reporter activity,RAW-Dual [2]; [7],1.68
same,NF-kB SEAP reporter activity,RAW-Dual [2]; [8],1.56
CS(=O)(=O)CCNCc1ccc(-c2ccc3ncnc(Nc4ccc(OCc5cccc(F)c5)c(Cl)c4)c3c2)o1.Cc1ccc(S(=O)(=O)O)cc1.Cc1ccc(S(=O)(=O)O)cc1.O,NF-kB SEAP reporter activity,RAW-Dual [2]; [8],1.99
CS(=O)(=O)CCNCc1ccc(-c2ccc3ncnc(Nc4ccc(OCc5cccc(F)c5)c(Cl)c4)c3c2)o1,NF-kB SEAP reporter activity,RAW-Dual [2]; [7],2.12
same,NF-kB SEAP reporter activity,RAW-Dual [2]; [8],2
C=CC(=O)Nc1ccc2ncnc(Nc3ccc(OCc4cccc(F)c4)c(Cl)c3)c2c1.Cc1ccc(S(=O)(=O)O)cc1 (library stock concentration (final ~1000-fold dilution): 10 mM),NF-kB SEAP reporter activity,RAW-Dual [1]; agonist: LPS (TLR4) 0.1 ug/mL,0.275
same,NF-kB SEAP reporter activity,RAW-Dual [1]; [4],0.575
same,NF-kB SEAP reporter activity,RAW-Dual [1]; [5],0.254
same,NF-kB SEAP reporter activity,RAW-Dual [1]; [6],0.377
C=CC(=O)Nc1ccc2ncnc(Nc3ccc(OCc4cccc(F)c4)c(Cl)c3)c2c1.Cc1ccc(S(=O)(=O)O)cc1,NF-kB SEAP reporter activity,RAW-Dual [2]; [7],0.818
same,NF-kB SEAP reporter activity,RAW-Dual [2]; [8],0.445
CS(=O)(=O)CCNCc1ccc(-c2ccc3ncnc(Nc4ccc(OCc5cccc(F)c5)c(Cl)c4)c3c2)o1 (library stock concentration (final ~1000-fold dilution): 10 mM),NF-kB SEAP reporter activity,RAW-Dual [1]; agonist: LPS (TLR4) 0.1 ug/mL,2.56
same,NF-kB SEAP reporter activity,RAW-Dual [1]; [4],0.324
same,NF-kB SEAP reporter activity,RAW-Dual [1]; [5],0.657
same,NF-kB SEAP reporter activity,RAW-Dual [1]; [6],1.19
Cc1cc(Nc2ncnc3ccc(-c4ccc(CNCCS(C)(=O)=O)o4)cc23)ccc1Oc1ccn2ncnc2c1 (library stock concentration (final ~1000-fold dilution): 10 mM),NF-kB SEAP reporter activity,RAW-Dual [1]; agonist: LPS (TLR4) 0.1 ug/mL,2.19
same,NF-kB SEAP reporter activity,RAW-Dual [1]; [4],0.229
same,NF-kB SEAP reporter activity,RAW-Dual [1]; [5],0.997
same,NF-kB SEAP reporter activity,RAW-Dual [1]; [6],0.811
CC1COC(Nc2ccc3ncnc(Nc4ccc(OCc5nccs5)c(Cl)c4)c3c2)=N1 (stereo not drawn) (library stock concentration (final ~1000-fold dilution): 10 mM),NF-kB SEAP reporter activity,RAW-Dual [1]; agonist: LPS (TLR4) 0.1 ug/mL,0.991
same,NF-kB SEAP reporter activity,RAW-Dual [1]; [4],0.507
same,NF-kB SEAP reporter activity,RAW-Dual [1]; [5],0.602
same,NF-kB SEAP reporter activity,RAW-Dual [1]; [6],0.911
CS(=O)(=O)CCNCc1ccc(-c2ccc3ncnc(Nc4ccc(OCc5cccc(F)c5)c(Cl)c4)c3c2)o1.Cc1ccc(S(=O)(=O)O)cc1.Cc1ccc(S(=O)(=O)O)cc1.O (library stock concentration (final ~1000-fold dilution): 10 mM),NF-kB SEAP reporter activity,RAW-Dual [1]; agonist: LPS (TLR4) 0.1 ug/mL,1.96
same,NF-kB SEAP reporter activity,RAW-Dual [1]; [4],0.24
same,NF-kB SEAP reporter activity,RAW-Dual [1]; [5],0.755
same,NF-kB SEAP reporter activity,RAW-Dual [1]; [6],0.786
CS(=O)(=O)CCNCc1ccc(-c2ccc3ncnc(Nc4ccc(OCc5cccc(F)c5)c(Cl)c4)c3c2)o1.Cc1ccc(S(=O)(=O)O)cc1.Cc1ccc(S(=O)(=O)O)cc1 (library stock concentration (final ~1000-fold dilution): 10 mM),NF-kB SEAP reporter activity,RAW-Dual [1]; agonist: LPS (TLR4) 0.1 ug/mL,4.16
same,NF-kB SEAP reporter activity,RAW-Dual [1]; [4],0.272
same,NF-kB SEAP reporter activity,RAW-Dual [1]; [5],0.851
same,NF-kB SEAP reporter activity,RAW-Dual [1]; [6],1.14
CC1COC(Nc2ccc3ncnc(Nc4ccc(OCc5nccs5)c(Cl)c4)c3c2)=N1 (stereo not drawn),NF-kB SEAP reporter activity,RAW-Dual [2]; [7],1.28
same,NF-kB SEAP reporter activity,RAW-Dual [2]; [8],1.03
Cc1cc(Nc2ncnc3ccc(-c4ccc(CNCCS(C)(=O)=O)o4)cc23)ccc1Oc1ccn2ncnc2c1,NF-kB SEAP reporter activity,RAW-Dual [2]; [7],1.08
same,NF-kB SEAP reporter activity,RAW-Dual [2]; [8],1.53
CCCC1CC(C(=O)NC(C(C)Cl)C2OC(SC)C(O)C(O)C2O)N(C)C1 (stereo not drawn) (library stock concentration (final ~1000-fold dilution): 10 mM),NF-kB SEAP reporter activity,RAW-Dual [1]; agonist: LPS (TLR4) 0.1 ug/mL,1.14
same,NF-kB SEAP reporter activity,RAW-Dual [1]; [4],1.04
same,NF-kB SEAP reporter activity,RAW-Dual [1]; [5],1.04
same,NF-kB SEAP reporter activity,RAW-Dual [1]; [6],1.17
CCCC1CC(C(=O)NC(C(C)Cl)C2OC(SC)C(O)C(O)C2O)N(C)C1 (stereo not drawn),NF-kB SEAP reporter activity,RAW-Dual [2]; [7],1.02
same,NF-kB SEAP reporter activity,RAW-Dual [2]; [8],1.07
COc1cccc2c1C(=O)c1c(O)c3c(c(O)c1C2=O)CC(O)(C(C)=O)CC3OC1CC(N)C(O)C(C)O1.Cl (stereo not drawn) (library stock concentration (final ~1000-fold dilution): 10 mM),NF-kB SEAP reporter activity,RAW-Dual [3]; agonist: LPS (TLR4) 0.1 ug/mL,0.249
same,NF-kB SEAP reporter activity,RAW-Dual [3]; [4],0.191
same,NF-kB SEAP reporter activity,RAW-Dual [3]; [5],0.0932
same,NF-kB SEAP reporter activity,RAW-Dual [3]; [6],0.195
COc1cccc2c1C(=O)c1c(O)c3c(c(O)c1C2=O)CC(O)(C(C)=O)CC3OC1CC(N)C(O)C(C)O1.Cl (stereo not drawn),NF-kB SEAP reporter activity,"RAW-Dual [2]; cytotoxicity flag (confluency mask): cytotoxic (confluency <70% of control), agonist: Imiquimod (TLR7) […]",0.365
same,NF-kB SEAP reporter activity,RAW-Dual [2]; [9],0.213
CC1CN(CC(Cc2ccccc2)C(=O)NCC(=O)O)CCC1(C)c1cccc(O)c1 (stereo not drawn),NF-kB SEAP reporter activity,RAW-Dual [2]; [7],1.03
same,NF-kB SEAP reporter activity,RAW-Dual [2]; [8],1.01
CC1CN(CC(Cc2ccccc2)C(=O)NCC(=O)O)CCC1(C)c1cccc(O)c1 (stereo not drawn) (library stock concentration (final ~1000-fold dilution): 10 mM),NF-kB SEAP reporter activity,RAW-Dual [1]; agonist: LPS (TLR4) 0.1 ug/mL,1.51
same,NF-kB SEAP reporter activity,RAW-Dual [1]; [4],1.01
same,NF-kB SEAP reporter activity,RAW-Dual [1]; [5],0.937
same,NF-kB SEAP reporter activity,RAW-Dual [1]; [6],0.609
Cn1cc(Nc2nccc(N3CC4CCC(C3)N4C(=O)C3CC3(F)F)n2)cn1 (stereo not drawn),NF-kB SEAP reporter activity,RAW-Dual [2]; [7],1.19
same,NF-kB SEAP reporter activity,RAW-Dual [2]; [8],0.995
Cn1cc(Nc2nccc(N3CC4CCC(C3)N4C(=O)C3CC3(F)F)n2)cn1 (stereo not drawn) (library stock concentration (final ~1000-fold dilution): 10 mM),NF-kB SEAP reporter activity,RAW-Dual [1]; agonist: LPS (TLR4) 0.1 ug/mL,0.973
same,NF-kB SEAP reporter activity,RAW-Dual [1]; [4],1.3
same,NF-kB SEAP reporter activity,RAW-Dual [1]; [5],1.69
same,NF-kB SEAP reporter activity,RAW-Dual [1]; [6],2.02
CC(NCCC(c1ccccc1)c1ccccc1)c1ccccc1.Cl (stereo not drawn) (library stock concentration (final ~1000-fold dilution): 10 mM),NF-kB SEAP reporter activity,RAW-Dual [3]; agonist: LPS (TLR4) 0.1 ug/mL,1.18
same,NF-kB SEAP reporter activity,RAW-Dual [3]; [4],0.723
same,NF-kB SEAP reporter activity,RAW-Dual [3]; [5],0.754
same,NF-kB SEAP reporter activity,RAW-Dual [3]; [6],0.637
CC(NCCC(c1ccccc1)c1ccccc1)c1ccccc1.Cl (stereo not drawn),NF-kB SEAP reporter activity,RAW-Dual [2]; [9],1.24
